Active and inactive are the calls of the source. Rule for the calls: active = hit-call score of the fitted dose curve at least 0.9, where 1 is the maximum; inactive = score below 0.9.
read-out: Interleukin 6 Receptor (IL6R), IL6R (gene 3570); assay: LTEA_HepaRG_IL6R: Life Technologies and Expression Analysis (LTEA) Assay for Interleukin 6 Receptor (IL6R) using HepaRG (AID 2283510); conditions: mRNA level, 48 h; actives raise or lower the signal;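 for AC50: differentiated human HepaRG liver cells in serum-free induction medium; TaqMan qRT-PCR signal normalized to ACTB GAPDH and POLR2A housekeeping genes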
Summary of the method: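 Readout is IL6R transcript level by TaqMan qRT-PCR, normalized to three housekeeping genes and fitted bidirectionally against 0.5% DMSO controls. Human HepaRG cells received chemicals for 48 h in serum-free induction medium, highest concentration 100 uM.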

Compound	outcome	AC50
c1ccc2n[nH]nc2c1	inactive	
Cc1oc2c(NC(=O)c3c(Cl)cccc3Cl)cccc2c1C(C)(C)O		23.8 µM (active)
Cc1cc(F)ccc1-c1cc(N2CC[C@@H](O)[C@H]2CO)ncc1N(C)C(=O)C(C)(C)c1cc(C(F)(F)F)cc(C(F)(F)F)c1	inactive	
CC(C)(c1cc(Br)c(O)c(Br)c1)c1cc(Br)c(O)c(Br)c1	inactive	
CN1C(=O)N(c2ccccc2Br)Cc2cnc(Nc3ccc4c(c3)OCC(CO)O4)nc21 (stereo not drawn)	inactive	
CCOC(=O)O[C@H](C)OC(=O)c1ccc2c(c1)cc(C(=O)NC1CCN(C(C)C)CC1)n2Cc1cc(-c2ccc(Cl)s2)on1	inactive	
CCCCCCCCOC(=O)c1cc(O)c(O)c(O)c1	inactive	
CN(C)c1ccc(C(=C2C=CC(=[N+](C)C)C=C2)c2ccc(N(C)C)cc2)cc1		12.5 µM (active)
COc1ccc2cc(S(=O)(=O)N[C@H](CC(=O)N[C@H](Cc3ccc(CN4[C@H](C)CCC[C@@H]4C)cc3)C(=O)N(C)C(C)C)c3ccc4c(c3)OCO4)ccc2c1		82.5 µM (active)
CCN(Cc1cccc(S(=O)(=O)O)c1)c1ccc(C(=C2C=CC(=[N+](CC)Cc3cccc(S(=O)(=O)O)c3)C=C2)c2ccccc2S(=O)(=O)[O-])cc1	inactive	
Oc1ccc2ccccc2c1	inactive	
Clc1cc(Cl)c2c(c1)N=C1CCCCCN1C2	inactive	
CC(C)(O)c1ccc(CNC(=O)c2cccnc2Oc2ccc3nonc3c2)cc1	inactive	
O=C(O)Cn1c(=O)n(Cc2ccc(Br)cc2F)c(=O)c2ccc(Cl)cc21	inactive	
CC/C(=C(/CC)c1ccc(O)cc1)c1ccc(O)cc1		78.5 µM (active)
COc1cc(C(=O)NC2CCN(C)CC2)ccc1Nc1ncc2c(n1)N(C1CCCC1)CC(F)(F)C(=O)N2C		86.4 µM (active)
CCN(CC)C(=O)c1cc(S(=O)(=O)Cc2ccccc2)c(N2CCC(c3ccccc3)CC2)cc1N(CC)CCN(C)C	inactive	
CC[C@@H]1C[C@H](N(Cc2cc(C(F)(F)F)cc(C(F)(F)F)c2)C(C)=O)c2cc(C(F)(F)F)ccc2N1C(=O)OC(C)C	inactive	
c1ccc2ccccc2c1	inactive	

Compound	outcome	AC50
CCCCCCCCCCCO	inactive	
Cc1ccc(C(C)C)cc1	inactive	
OC12N=C(c3ccccc3)SC1Cc1cc(Cl)ccc12 (stereo not drawn)		1.78 µM (active)
CN(C)C(=O)C1(N2CCCCC2)CCN(CC[C@@]2(c3ccc(Cl)c(Cl)c3)CN(C(=O)c3ccccc3)CCO2)CC1	inactive	
O=CCCCC=O	inactive	
NCc1cccc(C2CCN(C(=O)c3ccc(C#Cc4ccccc4F)o3)CC2)c1		82.5 µM (active)
COc1cccc([C@H](O)C2CCN(CCc3ccc(F)cc3)CC2)c1OC	inactive	
CC(C)(C)c1csc(-c2cc3cc(OCc4ccccc4CC(=O)O)ccc3o2)n1		50 µM (active)
O=c1[nH]sc2ccccc12	inactive	
O=c1c(-c2ccc(O)cc2)coc2cc(O)cc(O)c12	inactive	
CCCCCCCC[Si](OCC)(OCC)OCC	inactive	
CCCCOC(=O)CC(CC(=O)OCCCC)(OC(C)=O)C(=O)OCCCC	inactive	
CCCCCCCCN(C)CCCCCCCC	inactive	
CC[C@H](NC(=O)c1cc(F)ccc1NS(=O)(=O)c1cccc2cccnc12)c1ccccc1		38.6 µM (active)
CCCCCCCCCCCC[N+](C)(C)C	inactive	
O=C1CCC(C2CCCCC2)CC1	inactive	
O=C1c2ccccc2C(=O)N1CCc1noc(-c2ccc(CN3CCCCCC3)s2)n1	inactive	
CC1=CC(=O)/C(=C(/C)O)C(=O)O1	inactive	
CCO[Si](CCCNC(N)=O)(OCC)OCC	inactive	
